High-throughput results from PubChem.
An excerpt weighted towards active compounds, which were near 2.9% of everything screened.
ABHD5 PLIN5 PPI: ABHD5-PLIN5 protein interaction inhibition; Q00G26+Q8WTS1; Split G. princeps luciferase complementation, luminescence, 4 h; inhibition, % at 4 µM; 0.78% of 360,000 active; AID 602281;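 active = inhibition above the mean inhibition across every tested compound plus 3 SD, cut at about 22% in these data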;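 note: 0% = DMSO only wells and the 100% control is not disclosed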
Target sequence (Q00G26 whole entry, looked up): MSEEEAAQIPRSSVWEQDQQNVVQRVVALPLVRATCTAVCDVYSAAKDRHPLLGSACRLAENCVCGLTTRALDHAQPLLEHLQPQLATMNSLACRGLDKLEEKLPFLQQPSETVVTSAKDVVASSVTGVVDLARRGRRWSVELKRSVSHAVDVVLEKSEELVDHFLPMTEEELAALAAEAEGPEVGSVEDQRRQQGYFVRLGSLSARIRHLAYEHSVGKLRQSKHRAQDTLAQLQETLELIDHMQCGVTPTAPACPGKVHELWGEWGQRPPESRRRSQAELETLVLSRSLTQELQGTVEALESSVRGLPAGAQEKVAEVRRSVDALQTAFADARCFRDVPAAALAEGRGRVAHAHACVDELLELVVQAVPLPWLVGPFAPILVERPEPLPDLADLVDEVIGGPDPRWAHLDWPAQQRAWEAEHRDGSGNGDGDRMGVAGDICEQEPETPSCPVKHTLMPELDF
Target sequence (Q8WTS1 whole entry, looked up): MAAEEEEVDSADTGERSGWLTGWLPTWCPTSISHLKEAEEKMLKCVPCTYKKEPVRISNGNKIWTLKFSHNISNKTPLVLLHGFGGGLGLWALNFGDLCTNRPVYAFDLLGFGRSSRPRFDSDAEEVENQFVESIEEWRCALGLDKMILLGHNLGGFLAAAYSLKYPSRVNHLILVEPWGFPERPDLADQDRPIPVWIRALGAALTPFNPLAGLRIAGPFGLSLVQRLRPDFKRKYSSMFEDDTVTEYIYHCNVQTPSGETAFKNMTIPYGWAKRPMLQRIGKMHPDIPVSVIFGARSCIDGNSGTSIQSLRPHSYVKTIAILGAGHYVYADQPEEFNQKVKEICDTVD
Myeloid diff 2: promotes myeloid progenitor differentiation. 1% of 360,000 active. calls only at 10 µM. ER-HoxA9 myeloid progenitors, lysozyme-GFP differentiation, flow cytometry;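 active = normalized GFP-positive differentiation at or above the plate's own cutoff, the solvent-only control mean plus 3 SD; inconclusive = no clear call, values can overlap the other calls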;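 note: cells exposed to compound for four days before flow analysis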
DAGLB inhibitor: diacylglycerol lipase beta (human) inhibition; 0.059% of 340,000 active; HEK293T DAGLB membrane lysate, EnzChek fluorogenic substrate; Q8NCG7; inhibition, % at 5.17 µM; in the data active = inhibition above about 34%;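 note: 0% = enzyme with vehicle and 100% = wells lacking enzyme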
Cardio protect: modulators protecting cardiomyocytes from myocardial damage | H9c2 cardiomyocytes, H2O2 injury protection, ATPLite, 2 h | protection from H2O2 cell death, % at 20 µM | AID 588492 | 0.63% of 360,000 active;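 active = compounds giving at least 50% protection of heart cells from peroxide-induced death in the single-dose screen, raw or plate-pattern-corrected value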;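 note: 0% = DMSO wells with peroxide and 100% = DMSO wells without peroxide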
Rtt109 Vps75: inhibitors of Candida albicans Rtt109/Vps75 histone acetyltransferase | AID 540336 | Q5AAJ8 | purified Rtt109/Vps75, ThioGlo CoA-SH fluorescence, 4 h | 0.16% of 330,000 active | inhibition, % at 34.9 µM;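 active = inhibition of at least 50% in every replicate; inconclusive = best replicate reaches 50% inhibition but some replicates fall short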
HGIII-sPLA2 inh: Inhibits HGIII-sPLA2 liposome hydrolysis, primary screen; Q9NZ20; QFRET BODIPY PC-A2 liposome hydrolysis, fluorescence; inhibition, % at 12.2 µM; 0.56% of 370,000 active; AID 743126;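 active = inhibition above mean plus 3 SD of compounds lying within the high and low control bounds, cut at about 19% in these data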;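 note: 0% = median of test compound wells and 100% = no enzyme DMSO wells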
Starred values were filed as active, the others as inactive; i = inactive; ? = inconclusive; . = not tested or not shown; + = active, no number.

SMILES	ABHD5 PLIN5 PPI	Myeloid diff 2	DAGLB inhibitor	Cardio protect	Rtt109 Vps75	HGIII-sPLA2 inh
O=C(CCNS(=O)(=O)c1ccccc1)N1CCC(Cc2ccccc2)CC1	-0.6	i	-0.5	-3.9	-13.0	-6.5
COc1cccc(/C=N/Nc2nn3cnnc3c3ccccc23)c1O	3.8	i	7.6	50.1*	7.4	-5.9
CCN(CC)C(=O)C1=C(C)N(Cc2ccccc2)C(=O)C(CC(=O)NCCN2CCOCC2)C1 (centres undefined)	0.0	i	-1.5	8.0	.	8.3
CN(C)S(=O)(=O)c1cccc(NC(=O)COC(=O)c2ccc([N+](=O)[O-])o2)c1	-0.9	i	-0.2	101.7*	-3.7	5.3
COC(=O)Oc1ccc(/C=C/C(=O)OC(C)C)cc1OC(=O)OC	-4.0	i	8.8	54.1*	1.5	3.3
CNc1cncc(-c2cccnc2)n1	0.6	i	.	-1.0	.	-5.1
COc1ccccc1N1CCN(C(=O)c2ccc3nc(-c4ccco4)c(-c4ccco4)nc3c2)CC1	13.0	i	4.4	63.5*	1.3	-9.2
Clc1ccc(/C(Cc2nc3ccccc3[nH]2)=N\Nc2ccccc2)cc1	-8.6	i	-4.0	-15.3	.	6.3
Cc1cccc(OCCn2nc(C(=O)O)c3ccccc3c2=O)c1	-5.5	i	0.5	72.8*	4.4	-12.3
CC1CN(C(=O)CSc2nnc(C3CCCCC3)n2N)CC(C)O1 (centres undefined)	4.5	i	-0.9	6.1	1.0	6.8
CC(C)=CCN1CCN(Cc2cc(C(C)C)n[nH]2)CC1CCO (centres undefined)	-3.7	+	-0.7	1.6	-13.2	8.8
COc1ccccc1NC(=S)NNC(=O)c1cc(C)n(C)n1	-0.2	i	-0.6	2.5	1.3	17.1
COc1c(/C=N/Nc2ccc([N+](=O)[O-])cc2[N+](=O)[O-])c(C)nn1-c1ccccc1	-4.8	i	0.6	5.4	-7.4	0.1
O=C(CNC(=O)C1COc2ccccc2O1)Nc1cc(Cl)ccc1Cl (centres undefined)	1.6	i	-2.2	-12.9	4.0	-5.0
COc1ccc(-c2c(C#Cc3ccsc3)c3cc(-c4ccc5[nH]ccc5c4)ccc3n2C)cc1	6.2	+	-0.4	-4.1	-2.3	2.8
O=C(Nc1ccc2nc(N3CCOCC3)sc2c1)c1ccccc1	4.1	i	1.0	-3.7	-3.8	9.9
Cc1nc2c(c(=O)n1CCC1=CCCCC1)c1nc3ccccc3nc1n2/N=C/c1ccccc1	5.4	i	-1.5	109.2*	-4.4	.
CCCCc1ccc(-c2csc(/C(C#N)=C\c3ccco3)n2)cc1	2.0	+	-12.6	-4.8	9.2	-2.0
COc1ccc(/C=N\NC(=O)c2c(C)nc3ccc(Br)cn23)cc1	7.9	?	-0.3	59.9*	5.7	6.0
CN(C)S(=O)(=O)c1ccc(C(=O)Nc2ccccc2OC(F)(F)C(F)F)cc1	5.8	+	0.4	1.4	16.5	.
CCCCn1c(=O)[nH]c(=O)c2c1nc(-c1ccc(-c3ccccc3Br)o1)n2CCOC	11.4	i	4.2	10.5	-4.3	-9.7
CCn1c(-c2cc(Cl)ccc2OC)n[nH]c1=S	-2.8	i	3.3	-1.0	-1.8	13.8
CN(C)CCNC(=O)c1cccc(-c2cnc3c(NC=O)cc(-c4cccs4)cn23)c1	8.4	i	.	-7.1	.	-0.1
O=C(Nc1cccc(NC(=O)C2CCCO2)c1)C1CCCO1 (centres undefined)	6.3	i	1.4	3.1	1.0	0.8
O=C(Nc1cc(S(=O)(=O)N2CCOCC2)ccc1O)c1ccco1	-2.1	i	1.2	-2.1	2.2	4.0
SMILES	ABHD5 PLIN5 PPI	Myeloid diff 2	DAGLB inhibitor	Cardio protect	Rtt109 Vps75	HGIII-sPLA2 inh
O=C(NCc1ccccn1)/C(=N/O)c1ccccc1	-3.9	i	0.9	1.5	-0.6	-0.3
Cc1ccc(C(=O)NC(=S)Nc2nc(-c3cccc([N+](=O)[O-])c3)cs2)c(Cl)c1	-5.0	i	-3.0	3.4	3.5	5.5
COCc1c(C(=O)Nc2ccc3nc(N4CCOCC4)sc3c2)oc2ccccc12	-6.9	i	-1.6	63.5*	1.2	1.8
O=C(OCc1cn(Cc2ccc(C(F)(F)F)cc2)nn1)N1CCOCC1	.	.	.	.	.	18.7
CC1CN(C(=O)c2cccs2)CC(C)O1 (centres undefined)	6.5	i	-0.1	2.4	1.9	6.5
CCN(CCO)c1ncnc2c1sc1nc(C(C)C)c3c(c12)CC(C)(C)OC3	6.8	i	-0.2	59.8*	20.8	8.5
CCOc1cccc(Nc2cc3n(c(=O)n2)CCc2cc(OC)c(OC)cc2-3)c1	-1.5	i	-0.6	60.4*	7.9	6.2
Oc1c(Cl)cc(Cl)cc1C=Nc1ccc2c(c1)OCCO2	-8.2	i	11.6	72.0*	1.2	9.4
c1ccc(NC2=NCCCCS2)cc1	-5.5	i	-0.8	-3.2	-4.6	0.3
Cc1cc(SCC(=O)c2ccc(O)c(O)c2)nc2ccccc12	-11.0	i	17.1	51.0*	-10.2	4.9
O=C(NC(=S)Nc1ccccc1N1CCCC1)c1ccccc1[N+](=O)[O-]	3.2	i	-0.8	-7.5	1.4	4.5
CN(C(=O)CCc1nc2ccccc2c(=O)[nH]1)C1CCS(=O)(=O)C1 (centres undefined)	2.3	i	-5.0	75.8*	7.5	1.0
CCC(C)NCC(=O)Nc1ccc(-c2nc3cc(NC(=O)CNC(C)CC)ccc3o2)cc1 (centres undefined)	0.8	+	-2.7	-14.6	-10.9	-7.7
Cc1cc(C)c([N+](=O)[O-])cc1NCC(=O)N1CCN(c2ccccc2)CC1	4.6	+	-0.5	-1.4	-6.3	-4.9
Cc1ccc(/C=C2\C(=O)NC(=O)N2C)o1	16.0	i	-3.2	0.3	10.0	3.0
CCCCCCn1c(C)nc2c(c1=O)c1nc3ccccc3nc1n2/N=C/c1ccco1	3.5	i	0.1	90.5*	-3.6	-2.7
COc1ccc(CCNC(=O)C(C(=O)c2ccccc2)n2cc(Cl)ccc2=O)cc1OC (centres undefined)	-1.6	i	2.5	8.1	-5.3	-0.6
O=C1CC(=O)N(Cc2ccco2)C(=S)N1	0.1	i	9.7	7.6	75.6*	.
CC1=NOC(=O)/C1=C\c1ccc(-c2ccc(Br)cc2C(=O)O)o1	7.0	i	6.1	3.8	3.0	3.0
COc1ccccc1NC(=O)c1ccc(-c2ccc(Br)cc2)o1	-2.6	+	-19.6	1.9	-4.8	-4.8
CCCCCCc1cc2cc(C(=O)Nc3ccccc3OC)c(=O)oc2cc1O	-4.1	i	0.0	-25.2	-8.1	-1.6
CCOC(=O)C1CCN(CC(O)COc2ccc(C(C)(C)C)cc2)CC1 (centres undefined)	-1.2	+	-2.7	-19.1	13.1	-4.9
COc1ccccc1CN(Cc1cc2cc(C)ccc2[nH]c1=O)Cc1nnnn1Cc1ccco1	13.9	i	2.0	21.4	29.3	-14.5
